According to PubChem BioAssay:
The source made the active and inactive calls.

Tests used:
[1] = test system: Human papillomavirus type 1a protein E7 (residues 44-93); test: HPV1a E7 fragment binders on microarrays, primary screen, biochemical, small-molecule microarray, residues 44-93, 635 nm fluorescence (AID 1108); conditions: small-molecule microarray binding, fluorescence 635 nm; higher = more signal;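 further: E7 fragment applied at 1 µg/mL in TBST for 1 h at 4 C; score combines spot fluorescence with its signal to noise ratio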
[2] = modulators of HCV replicon luciferase signal, primary screen, HCV replication inhibitor project, Huh7 cells, luciferase reporter (AID 1109); conditions: 48 h, higher = more signal;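 further: huh7 hepatoma cells harbouring a luciferase neomycin HCV replicon reporter; luciferase luminescence as measure of HCV replicon replication; test concentration not given here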
[3] = biological target: Left-right determination factor 2 (Homo sapiens) (UniProt O00292); test: LEFTY2 binders on small-molecule microarrays, primary screen, biochemical, small-molecule microarray, 635 nm fluorescence scan (AID 1110); conditions: LEFTY2 binding, higher = more signal
Left-right determination factor 2 (Homo sapiens), sequence (O00292 whole entry, looked up): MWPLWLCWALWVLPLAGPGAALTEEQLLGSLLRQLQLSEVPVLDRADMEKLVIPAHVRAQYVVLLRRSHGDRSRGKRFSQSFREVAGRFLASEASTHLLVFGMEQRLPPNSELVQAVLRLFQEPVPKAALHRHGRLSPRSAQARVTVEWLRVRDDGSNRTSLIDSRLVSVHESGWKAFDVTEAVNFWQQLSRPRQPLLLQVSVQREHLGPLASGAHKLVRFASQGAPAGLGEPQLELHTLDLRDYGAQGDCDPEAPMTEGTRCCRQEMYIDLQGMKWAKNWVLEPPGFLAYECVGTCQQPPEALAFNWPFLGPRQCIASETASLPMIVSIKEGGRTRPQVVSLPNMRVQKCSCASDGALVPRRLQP

[4] = biological target: Calmodulin-1 (Homo sapiens) (UniProt P0DP23); test: CALM1 binders on microarrays, EGTA buffer, profiling panel, biochemical, small-molecule microarray, Cy5-labelled CALM1 (AID 1111); conditions: Cy5-CALM1 binding fluorescence, higher = more signal;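 further: labelled calmodulin applied in Tris saline Tween buffer holding calcium plus EGTA and DTT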
[5] = biological target: Calmodulin-1 (Homo sapiens) (UniProt P0DP23); test: calcium-bound CALM1 binders on microarrays, profiling panel, artefact control for SMM control-protein annotation, biochemical, small-molecule microarray, Cy5-labelled CALM1, plus calcium (AID 1112); conditions: Cy5-CALM1 binding fluorescence, higher = more signal;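 further: score merges spot fluorescence with signal to noise from triplicate slides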
[6] = small-molecule microarray binders of probe aWnt5a, primary screen, biochemical, biotinylated probe, 635/667 nm fluorescence (AID 1113); conditions: higher = more signal;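 further: score merges 667 nm fluorescence intensity with signal-to-noise per printed feature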
[7] = small-molecule microarray binders of probe aShh, primary screen, biochemical, biotinylated probe, 635/667 nm fluorescence (AID 1114); conditions: higher = more signal;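 further: probe is biotin-labelled aShh protein from a stem cell growth factor screen; measures binding of labelled protein to compounds printed on the slide; score merges feature fluorescence at 667 nm with signal-to-noise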
[8] = small-molecule microarray binders of probe aNog, primary screen, biochemical, biotinylated probe, 635/667 nm fluorescence (AID 1115); conditions: higher = more signal;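 further: probe is biotinylated aNog protein used at 0.15 µg/mL for 1 h at 4 C; z-score combines 667 nm fluorescence of each spot with its signal to noise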
[9] = biological target: Torsin-1A-interacting protein 1 (Homo sapiens) (UniProt Q5JTV8); test: LAP1 binders from COS7 cell lysate, primary screen, small-molecule microarray, 635/667 nm fluorescence (AID 1116); conditions: COS7-hLAP1 lysate binding, 635 nm fluorescence, higher = more signal
Torsin-1A-interacting protein 1 (Homo sapiens), sequence (Q5JTV8 whole entry, looked up): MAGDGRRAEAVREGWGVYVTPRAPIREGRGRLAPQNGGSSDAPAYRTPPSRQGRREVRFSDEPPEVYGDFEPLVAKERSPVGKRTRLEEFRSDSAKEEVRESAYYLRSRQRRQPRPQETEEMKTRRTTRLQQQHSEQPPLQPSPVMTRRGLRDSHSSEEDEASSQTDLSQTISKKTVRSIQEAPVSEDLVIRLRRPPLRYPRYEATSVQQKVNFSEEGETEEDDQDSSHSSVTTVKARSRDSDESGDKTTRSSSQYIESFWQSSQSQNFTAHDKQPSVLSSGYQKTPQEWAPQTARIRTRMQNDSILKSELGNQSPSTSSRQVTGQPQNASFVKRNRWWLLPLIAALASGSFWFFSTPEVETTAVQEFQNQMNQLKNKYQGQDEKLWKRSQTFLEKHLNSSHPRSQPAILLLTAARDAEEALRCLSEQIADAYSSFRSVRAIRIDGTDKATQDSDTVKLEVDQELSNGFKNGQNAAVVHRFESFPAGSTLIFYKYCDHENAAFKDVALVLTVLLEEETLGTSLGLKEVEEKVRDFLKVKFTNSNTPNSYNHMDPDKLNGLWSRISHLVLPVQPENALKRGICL

[10] = biological target: Alpha-bungarotoxin (Bungarus multicinctus) (UniProt P60615); test: alpha-bungarotoxin binders on microarray, profiling panel, artefact control for SMM control protein annotation, biochemical, small-molecule microarray, Alexa647 label, 635/667 nm fluorescence (AID 1117); conditions: alpha-BTX-A647 binding fluorescence, higher = more signal
Alpha-bungarotoxin (Bungarus multicinctus), sequence (P60615 whole entry, looked up): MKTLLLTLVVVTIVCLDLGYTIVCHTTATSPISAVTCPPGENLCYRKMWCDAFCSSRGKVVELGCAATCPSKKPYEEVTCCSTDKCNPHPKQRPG

Albumin (Bos taurus) = Albumin (Bos taurus) (UniProt P02769); test: bovine serum albumin binders on microarray, profiling panel, artefact control for SMM control protein annotation, biochemical, small-molecule microarray, Alexa647 label, 635/667 nm fluorescence (AID 1118); conditions: BSA-A647 binding, fluorescence 635 nm, higher = more signal;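 further: score merges 667 nm emission intensity and signal-to-noise per printed compound spot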
Albumin (Bos taurus), sequence (P02769 whole entry, looked up): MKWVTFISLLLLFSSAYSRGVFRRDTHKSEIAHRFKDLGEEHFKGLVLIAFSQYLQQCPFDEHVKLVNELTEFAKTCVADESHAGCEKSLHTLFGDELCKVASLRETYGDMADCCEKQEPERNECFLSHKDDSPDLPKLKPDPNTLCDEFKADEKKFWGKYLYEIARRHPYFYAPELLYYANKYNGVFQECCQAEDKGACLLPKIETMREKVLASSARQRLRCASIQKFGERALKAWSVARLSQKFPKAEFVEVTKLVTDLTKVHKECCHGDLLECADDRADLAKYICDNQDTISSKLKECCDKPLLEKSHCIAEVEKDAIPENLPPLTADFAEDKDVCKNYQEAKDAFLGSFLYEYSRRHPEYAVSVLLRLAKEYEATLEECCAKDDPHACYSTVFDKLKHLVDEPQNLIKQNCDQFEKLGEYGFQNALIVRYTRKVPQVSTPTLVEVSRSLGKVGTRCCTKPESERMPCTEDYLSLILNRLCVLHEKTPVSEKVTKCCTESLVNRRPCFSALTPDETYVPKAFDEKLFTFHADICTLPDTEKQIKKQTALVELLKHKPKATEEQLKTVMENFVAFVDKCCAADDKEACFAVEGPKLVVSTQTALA

[11] = small-molecule microarray binders of probe aXIP, primary screen, biochemical, NeuroSMM set, 635/667 nm fluorescence (AID 1119); conditions: higher = more signal, called active from +8 up or from −8 down;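 further: probe is the protein aXip251-270 applied at 1 µg/mL to compound-printed slides; binding of probe to printed compounds measured as 667 nm fluorescence plus signal to noise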
[12] = small-molecule binders of probe aNOTCH3, primary screen, biochemical, small-molecule microarray, 635/667 nm fluorescence (AID 1120); conditions: higher = more signal;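 further: probe is a biotin-tagged antibody raised against NOTCH3 rather than NOTCH3 protein; score merges spot fluorescence near 667 nm with spot signal to noise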
[13] = small-molecule binders of probe aNOTCH2, primary screen, biochemical, small-molecule microarray, 635/667 nm fluorescence (AID 1121); conditions: higher = more signal;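 further: score merges feature fluorescence read at 667 nm with its signal to noise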
[14] = biological target: Carbonic anhydrase 2 (Homo sapiens) (UniProt P00918); test: CAII small-molecule binders, profiling panel, biochemical, small-molecule microarray, Alexa647-labelled CAII (AID 1122); conditions: CAII-A647 binding fluorescence, higher = more signal
[15] = COS7 lysate on small-molecule microarray, probe aHis, 635 nm (AID 1123); conditions: COS7 cell lysate, fluorescence, higher = more signal;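 further: z-score combines 667nm fluorescence intensity with signal-to-noise per printed compound spot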
[16] = compound binding in COS7 lysate, probe aLAP1, primary screen, cell lysate, small-molecule microarray (AID 1124); conditions: probe aLAP1, fluorescence, higher = more signal;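 further: lysate comes from COS7 cells expressing LAP1 and is applied at 0.3 µg/mL; score merges spot fluorescence near 667 nm with signal-to-noise over triplicate slides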
Sam68 (KHDRBS1) = test: Sam68 small-molecule binders, primary screen, biochemical, small-molecule microarray, 635 nm fluorescence (AID 1125); conditions: small-molecule microarray binding, higher = more signal;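 further: score merges 667 nm channel intensity with signal to noise over triplicate slides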
[17] = test system: Chordin-like protein 2 (CHRDL2); test: CHRDL2 small-molecule binders, primary screen, biochemical, small-molecule microarray, 635 nm fluorescence (AID 1126); conditions: small-molecule microarray binding, fluorescence 635 nm; higher = more signal;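 further: printed compound slides probed with Chrdl2 protein at 4 µg/mL for 1 h at 4 C; score merges 667 nm emission intensity with signal to noise over three replicate slides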
[18] = biological target: Concanavalin-A (Canavalia ensiformis) (UniProt P02866); test: ConA small-molecule binders, primary screen, artefact control for SMM control protein annotation, biochemical, small-molecule microarray, Alexa647 label, 635 nm (AID 1127); conditions: ConA-A647 binding fluorescence, higher = more signal;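 further: z combines 667 nm emission intensity with signal-to-noise across three replicate slides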
Concanavalin-A (Canavalia ensiformis), sequence (P02866 whole entry, looked up): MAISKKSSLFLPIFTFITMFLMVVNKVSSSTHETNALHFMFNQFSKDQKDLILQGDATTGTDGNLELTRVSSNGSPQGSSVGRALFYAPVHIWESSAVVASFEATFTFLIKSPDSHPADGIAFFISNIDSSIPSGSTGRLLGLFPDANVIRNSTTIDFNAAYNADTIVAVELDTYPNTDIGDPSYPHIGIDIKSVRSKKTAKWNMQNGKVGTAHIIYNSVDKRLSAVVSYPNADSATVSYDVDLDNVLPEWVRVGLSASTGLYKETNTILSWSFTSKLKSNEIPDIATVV

Compound | composite z-score [1] | z-score [2] | composite z-score [3] | composite z-score [4] | composite z-score [5] | composite z-score [6] | composite z-score [7] | composite z-score [8] | composite z-score [9] | composite z-score [10] | composite z-score (Albumin (Bos taurus)) | composite Z-score [11] | composite z-score [12] | composite z-score [13] | composite z-score [14] | composite z-score [15] | composite z-score [16] | composite z-score (Sam68 (KHDRBS1)) | composite z-score [17] | composite z-score [18]
O=C1[C@H]2C=C(Br)[C@H](C[C@@H]2OCCOCCO)[C@@]12CO2 | 0.0617 | -1.85 | 0.348 | -0.2 | -0.341 | -0.0944 | -0.0769 | -0.303 | 0.0452 | 0.554 | -0.335 | -0.0482 (inactive) | -0.105 | -0.0418 | -0.122 | -0.146 | 0.669 | 0.421 | 0.169 | 0.393
[N-]=[N+]=Nc1ccccc1[C@@H]1OC(c2ccc(OCCCO)cc2)=N[C@]1(CCS(=O)(=O)c1ccccc1)C(=O)O | 1.42 | 0.666 | 0.459 | 1.35 | 0.304 | 0.383 | -0.0146 | -0.0345 | 0.677 | 1.55 | 0.829 | 0.834 (inactive) | 0.416 | -0.0323 | 0.683 | 1.61 | -0.252 | 1.31 | 0.012 | 1.15
O=C(CS)NCCCCCNC(=O)[C@H]1C[C@H]2C(=O)N[C@@H](Cc3ccccc3)C(=O)N2[C@H]1c1cccc(OCCO)c1 | 0.729 | -0.24 | 1.03 | -0.137 | -0.358 | 0.0388 | -0.153 | -0.259 | 1.12 | 0.656 | -1.62 | 0.482 (inactive) | 0.273 | -0.0562 | 0.484 | 1.75 | 0.76 | 1.31 | 1.43 | 1.18
COc1cc(NN2C(C(O)c3ccccc3)C=CC3C(=O)N(c4ccccc4)C(=O)C32)cc(OC)c1OC (stereo not given) | 1.49 | -1.28 | 0.265 | 1.36 | -0.356 | 0.216 | 0.302 | 0.539 | 0.804 | 0.585 | 0.923 | 0.153 (inactive) | 0.569 | -0.124 | 0.831 | 3.3 | 0.263 | 1.31 | -0.0912 | 0.919
CO[C@H]1O[C@H](CO)[C@@H](OC(=O)Nc2ccc3c(c2)OCO3)[C@H](OC(=O)Nc2ccc3c(c2)OCO3)[C@H]1OC(=O)Nc1ccc2c(c1)OCO2 | 1.45 | -0.36 | 0.265 | 1.52 | -0.623 | 0.0037 | 0.503 | 0.961 | 1.21 | 0.477 | 0.733 | 0.204 (inactive) | 0.307 | -0.0483 | 0.7 | 2.73 | 0.804 | 1.29 | 0.138 | 1.07
C=C(CCCC)C(=O)CC[C@H](OC(=O)c1ccccc1-c1ccccc1C(=O)O)c1ccc(CO)o1 | 1.42 | -0.872 | 0.645 | 0.856 | -0.771 | -0.0458 | -0.108 | 0.238 | 0.876 | 1.65 | 0.734 | 0.0663 (inactive) | -0.0014 | -0.14 | 0.15 | 0.455 | 0.645 | 1.29 | 0.82 | 0.933
COC(=O)[C@@]1(Cc2ccc(OC)cc2)[C@H]2c3cc(C(=O)N(C)C)n(Cc4ccc(OC)c(OC)c4)c3C[C@H]2CN1C(=O)c1ccccc1 | 1.46 | -1.09 | 0.0549 | 1.8 | 1.08 | 0.294 | 0.173 | 1.03 | 1.15 | 1.73 | 0.857 | -0.327 (inactive) | 0.391 | 0.218 | 0.587 | 3.17 | 0.457 | 1.29 | -0.885 | 0.96
CC1CC/C=C\[C@H]2OC34C=CCN(c5ccc6ccccc6c5)C(=O)[C@H]3N(CCCCCO)C(=O)[C@@H]4C2C(=O)O1 (stereo not given in full) | -2.21 | 0.324 | -1.64 | -0.827 | -0.16 | -0.141 | -0.214 | -0.119 | -1.16 | -1.28 | -0.158 | 0.322 (inactive) | -0.372 | -0.0941 | -0.622 | -0.357 | -0.615 | -1.95 | -1.25 | -1.23
O=C1OCC=C[C@H]2OC34C=CCN(CCN5CCOCC5)C(=O)[C@H]3N(CCCCCCO)C(=O)[C@@H]4[C@@H]12 (stereo not given in full) | -0.139 | -0.413 | -0.207 | -0.238 | -0.695 | -0.176 | -0.0904 | 0.0395 | 1.37 | 0.0977 | 0.509 | -1.05 (inactive) | 0.0208 | -0.104 | 0.688 | 3.1 | 0.55 | 0.274 | 0.158 | 0.0683
O=C(CS)NCCCCCCNC(=O)[C@H]1C[C@H]2C(=O)N3CCC[C@H]3C(=O)N2[C@H]1c1ccc(O)cc1 | -0.185 | -0.32 | -0.0156 | 0.511 | 0.425 | -0.0236 | -0.0011 | 0.202 | 1.68 | 0.927 | 0.11 | 0.131 (inactive) | 0.298 | -0.147 | 0.389 | -0.125 | -0.0269 | 0.557 | 0.257 | 0.853
COc1ccc(C(=O)Nc2cccc(CN3C(=O)[C@@]4(O[C@@H](CC(=O)N5Cc6ccccc6C[C@H]5CO)[C@H]([Si](C)(C)c5ccc(OC)cc5)[C@H]4C)c4ccccc43)c2)cc1 | -0.296 | -3.74 | 0.904 | -0.0023 | -0.68 | -0.0643 | 0.353 | 0.118 | 0.965 | 1.27 | -1.04 | 0.008 (inactive) | 0.127 | -0.14 | 0.576 | 1.15 | -0.0148 | 1.04 | 1.38 | 1.08
